# Source: PubChem BioAssay (NCI)
# “And” between values parts separate entries of the source, which are not always exact repeats. Equal values may be shown once. Compounds without any hit were thinned out: in the full panel of roughly 79,000, 15% have a hit. The source holds several records for some structures; these can differ, active in one and inactive in another. The source made the active and inactive calls. Rule as the data show it: active = growth inhibition above about 70%; inactive = the rest.
# Tests used:
# [1] = NCI Yeast Anticancer Drug Screen. Data for the rad50 strain (AID 155);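 also: 0% = growth of vehicle-only cultures of the same strain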; settings: S. cerevisiae rad50 strain growth inhibition, stronger effect = higher value
# In short: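 Compounds were tested on a yeast strain with an engineered DNA damage repair alteration; the reported value is growth inhibition normalised to vehicle treatment.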
# [2] = NCI Yeast Anticancer Drug Screen. Data for the mec2-1 strain (AID 157); settings: S. cerevisiae mec2-1 strain, stronger effect = higher value
# In short: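 Test agents were screened against the mec2-1 yeast strain, with defined DNA repair or cell cycle alteration. Growth was scored as inhibition against vehicle-only controls.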
# [3] = NCI Yeast Anticancer Drug Screen. Data for the sgs1 mgt1 strain (AID 161);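 also: 0% = growth of cultures given vehicle only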; settings: S. cerevisiae sgs1 mgt1 strain, stronger effect = higher value
# In short: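 Read-out: growth inhibition vs vehicle controls. Cells: mutant yeast strain deficient in DNA damage repair.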
# [4] = NCI Yeast Anticancer Drug Screen. Data for the cln2 rad14 strain (AID 165);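 also: 0% = growth equal to vehicle treated cultures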; settings: S. cerevisiae cln2 rad14 strain, stronger effect = higher value
# In short: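 Growth of compound-exposed yeast (cln2 rad14 genotype) measured and expressed as inhibition relative to vehicle.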
# [5] = NCI Yeast Anticancer Drug Screen. Data for the bub3 strain (AID 167); settings: S. cerevisiae bub3 mutant strain, stronger effect = higher value
# In short: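 Growth of a checkpoint-deficient yeast mutant is measured after compound exposure. Values represent inhibition relative to vehicle.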
# [6] = NCI Yeast Anticancer Drug Screen. Data for the mlh1 rad18 strain (AID 175); settings: S. cerevisiae mlh1 rad18 strain growth inhibition, stronger effect = higher value
# In short: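 In this whole-cell yeast screen, a strain with altered DNA damage repair is challenged with compound, and its growth is measured against matched vehicle-treated controls.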
# [7] = at 5.0 µM (retest, dose inferred, filed as 0.5)
# [8] = at 50.0 µM (retest, dose inferred, filed as 5.0)
Structure (SMILES),"growth inhibition [1, 7]","growth inhibition [1, 8]",growth inhibition ([1]; at 50.0 µM),"growth inhibition [2, 7]","growth inhibition [2, 8]",growth inhibition ([2]; at 50.0 µM),"growth inhibition [3, 7]","growth inhibition [3, 8]",growth inhibition ([3]; at 50.0 µM),"growth inhibition [4, 7]","growth inhibition [4, 8]",growth inhibition ([4]; at 50.0 µM),"growth inhibition [5, 7]","growth inhibition [5, 8]",growth inhibition ([5]; at 50.0 µM),"growth inhibition [6, 7]","growth inhibition [6, 8]",growth inhibition ([6]; at 50.0 µM)
COc1ccc(NP(=S)(Nc2ccc(OC)cc2)c2ccccc2)cc1,2% (inactive),54% (inactive),55% (inactive),-2% (inactive),57% (inactive),58.1% (inactive),6% (inactive),65% (inactive),49.6% (inactive),3% (inactive),51% (inactive),68.2% (inactive),-1% (inactive),78% (active),67.6% (inactive),5% (inactive),58% (inactive),28.9% (inactive)
CC(=O)Oc1ccc(N=C2C=C(Cl)C(=O)C(Cl)=C2)cc1,5% (inactive),23% (inactive),34.5% (inactive),9% (inactive),26% (inactive),-2.05% (inactive),2% (inactive),24% (inactive),33.4% (inactive),6% (inactive),14% (inactive),-23.8% (inactive),9% (inactive),46% (inactive),22.7% (inactive),7% (inactive),54% (inactive),19.9% (inactive)
CC(C)=[CH][Sb]([Br])([CH]=C(C)C)([CH]=C(C)C)[c]1ccccc1,-9% (inactive),8% (inactive),56.5% (inactive),-14% (inactive),27% (inactive),45.8% (inactive),-14% (inactive),16% (inactive),32.5% (inactive),-19% (inactive),6% (inactive),-11.8% (inactive),-3% (inactive),22% (inactive),64.9% (inactive),-11% (inactive),10% (inactive),40.5% (inactive)
CO/C(N)=C(\C#N)N=Cc1cccnc1,25% (inactive),26% (inactive),29.6% (inactive),25% (inactive),30% (inactive),80.2% (active),20% (inactive),32% (inactive),36.7% (inactive),26% (inactive),25% (inactive),15.4% (inactive),29% (inactive),47% (inactive),48.2% (inactive),29% (inactive),25% (inactive),-25.4% (inactive)
ClCCN(CCCl)CCN1c2ccccc2Sc2ccc(Cl)cc21,0% (inactive),69% (inactive),99% (active),1% (inactive),75% (active),96.2% (active),0% (inactive),97% (active),99.5% (active),-1% (inactive),49% (inactive),98.5% (active),-2% (inactive),80% (active),97.1% (active),3% (inactive),95% (active),98.9% (active)
C=C(C)C(=O)OC1CCC2(C)C(CCC3C2CCC2(C)C(c4ccc(=O)oc4)CC4OC432)C1 (stereo not given),7% (inactive),67% (inactive),71.9% (active),7% (inactive),48% (inactive),66.7% (inactive),-10% (inactive),57% (inactive),63.8% (inactive),26% (inactive),64% (inactive),60.2% (inactive),16% (inactive),80% (active),71.3% (active),21% (inactive),73% (active),63.9% (inactive)
NC(N)=N/N=C1\C(=O)N(c2ccc(Cl)cc2)C(=O)C1C(=O)Nc1ccc(Cl)cc1 (stereo not given),1% (inactive),-2% (inactive),54.6% (inactive),14% (inactive),17% (inactive),46.1% (inactive),5% (inactive),11% (inactive),76.1% (active),0% (inactive),-3% (inactive),-8.8% (inactive),8% (inactive),19% (inactive),-7.75% (inactive),2% (inactive),-14% (inactive),83.1% (active)
CC[C@@]1(O)CC(OC2CC(N3CCOCC3)C(O)C(C)O2)c2c(O)c3c(c(O)c2[C@H]1O)C(=O)c1cccc(O)c1C3=O (stereo not given in full),96% (active),98% (active),59.3% (inactive),36% (inactive),99% (active),51.2% (inactive),63% (inactive),99% (active),49.4% (inactive),31% (inactive),99% (active),97.3% (active),24% (inactive),99% (active),99% (active),52% (inactive),98% (active),51.1% (inactive)
FC(F)(F)c1nnn[n-]1.[Au+].c1ccc([PH+](c2ccccc2)c2ccccc2)cc1,99% (active),97% (active),97.6% (active),100% (active),97% (active),97.2% (active),99% (active),98% (active),95.6% (active),99% (active),96% (active),94.5% (active),98% (active),97% (active),96.3% (active),99% (active),97% (active),94.7% (active)
ClC1=C(Cl)C2(Cl)C(C3CO3)CC1(Cl)C2(Cl)Cl (stereo not given),0% (inactive),10% (inactive),76.1% (active),-1% (inactive),11% (inactive),69.3% (inactive),-2% (inactive),12% (inactive),90.8% (active),-12% (inactive),-13% (inactive),34.4% (inactive),4% (inactive),28% (inactive),89.7% (active),0% (inactive),18% (inactive),55.9% (inactive)
CN(C)CC1CCCCC1=O (stereo not given),-169% (inactive),36% (inactive),73.7% (active) and 1.45% (inactive) and -1.35% (inactive),-52% (inactive),-24% (inactive),56.2% (inactive) and -13.8% (inactive) and -15.9% (inactive),-67% (inactive),-6% (inactive),47.4% (inactive) and -15.4% (inactive) and -9.6% (inactive),-77% (inactive),3% (inactive),59.5% (inactive) and 8.3% (inactive) and 0.7% (inactive),-69% (inactive),-26% (inactive),35% (inactive) and -23.4% (inactive) and -3.6% (inactive),-131% (inactive),-38% (inactive),71.9% (active) and 18.1% (inactive) and 5.25% (inactive)
CCC[CH2][Sn]([Cl])([Cl])[CH2]CCC,96% (active),98% (active),99.5% (active),98% (active),98% (active),99.3% (active),96% (active),96% (active),99.2% (active),98% (active),98% (active),98.7% (active),98% (active),98% (active),99.5% (active),98% (active),97% (active),98.8% (active)
CCC1(O)C(=O)OCc2c1cc1n(c2=O)Cc2cc3cc([N+](=O)[O-])ccc3nc2-1 (stereo not given),76% (active),95% (active),77.9% (active),10% (inactive),46% (inactive),43.4% (inactive),21% (inactive),33% (inactive),24.9% (inactive),14% (inactive),8% (inactive),-2.9% (inactive),13% (inactive),10% (inactive),-21.3% (inactive),10% (inactive),32% (inactive),59.5% (inactive)
O=C1N[C@@H]2C(=C[C@H](O)[C@@H](O)[C@H]2O)c2cc3c(c(O)c21)OCO3,41% (inactive),82% (active),3.8% (inactive),41% (inactive),82% (active),-19% (inactive),53% (inactive),84% (active),18.1% (inactive),60% (inactive),83% (active),0.2% (inactive),53% (inactive),78% (active),-3.1% (inactive),41% (inactive),84% (active),6.3% (inactive)
COc1cc2c3c(c1)-c1c(ccc(OC)c1OC)CC3N(CCCl)CC2 (stereo not given),15% (inactive),92% (active),87% (active),11% (inactive),69% (inactive),38.9% (inactive),7% (inactive),71% (active),77.2% (active),7% (inactive),77% (active),31.8% (inactive),13% (inactive),75% (active),28.9% (inactive),12% (inactive),78% (active),86.7% (active)
